Laboratory results from the supplement of paper PMC11001985.
Values without a mark were called inactive.

Compound: C#CCNC(=O)CCSSCCC(=O)NCCc1ccc(C=O)c(C=O)c1
Experiment: lysine labeling ratio R10:1 (500 µM / 50 µM probe), SILAC-ABPP in living cells; higher = lower intrinsic lysine reactivity toward the probe, active = 2 or less
Conditions: HeLa; probe concentrations 500 vs 50 µM
In short: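 R, given per lysine, is the filtered median high-probe/low-probe MS1 peptide ratio, with the median then taken across forward and reverse replicates. Cells were living SILAC light and heavy HeLa cells in PBS at room temperature, labelled with 50 µM or 500 µM of an alkyne-tagged, disulfide-linked lysine probe. The ceiling applied is 20.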

UniProt P14625, sequence (P14625 whole entry): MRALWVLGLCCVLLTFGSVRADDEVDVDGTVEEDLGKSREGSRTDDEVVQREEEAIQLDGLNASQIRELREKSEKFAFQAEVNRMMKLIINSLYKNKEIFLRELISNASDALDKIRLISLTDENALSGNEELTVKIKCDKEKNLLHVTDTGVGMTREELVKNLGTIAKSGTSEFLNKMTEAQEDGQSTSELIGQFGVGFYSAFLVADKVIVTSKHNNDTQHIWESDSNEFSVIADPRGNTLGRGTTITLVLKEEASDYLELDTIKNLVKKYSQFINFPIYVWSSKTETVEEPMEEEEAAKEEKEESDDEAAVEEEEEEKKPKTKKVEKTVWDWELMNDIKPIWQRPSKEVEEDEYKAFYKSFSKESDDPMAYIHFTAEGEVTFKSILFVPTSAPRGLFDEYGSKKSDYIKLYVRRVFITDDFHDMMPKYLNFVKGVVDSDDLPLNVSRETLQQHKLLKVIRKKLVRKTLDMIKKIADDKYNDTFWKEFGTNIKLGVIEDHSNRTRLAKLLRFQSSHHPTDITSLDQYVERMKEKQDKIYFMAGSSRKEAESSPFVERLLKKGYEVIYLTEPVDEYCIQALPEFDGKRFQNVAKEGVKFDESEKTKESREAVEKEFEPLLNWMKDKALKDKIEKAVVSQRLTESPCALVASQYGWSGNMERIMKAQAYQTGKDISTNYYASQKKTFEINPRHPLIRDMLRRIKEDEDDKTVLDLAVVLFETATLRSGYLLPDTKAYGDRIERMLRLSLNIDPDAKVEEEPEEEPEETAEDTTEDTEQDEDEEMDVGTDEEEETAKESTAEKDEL
UniProt P35579, sequence (P35579 whole entry): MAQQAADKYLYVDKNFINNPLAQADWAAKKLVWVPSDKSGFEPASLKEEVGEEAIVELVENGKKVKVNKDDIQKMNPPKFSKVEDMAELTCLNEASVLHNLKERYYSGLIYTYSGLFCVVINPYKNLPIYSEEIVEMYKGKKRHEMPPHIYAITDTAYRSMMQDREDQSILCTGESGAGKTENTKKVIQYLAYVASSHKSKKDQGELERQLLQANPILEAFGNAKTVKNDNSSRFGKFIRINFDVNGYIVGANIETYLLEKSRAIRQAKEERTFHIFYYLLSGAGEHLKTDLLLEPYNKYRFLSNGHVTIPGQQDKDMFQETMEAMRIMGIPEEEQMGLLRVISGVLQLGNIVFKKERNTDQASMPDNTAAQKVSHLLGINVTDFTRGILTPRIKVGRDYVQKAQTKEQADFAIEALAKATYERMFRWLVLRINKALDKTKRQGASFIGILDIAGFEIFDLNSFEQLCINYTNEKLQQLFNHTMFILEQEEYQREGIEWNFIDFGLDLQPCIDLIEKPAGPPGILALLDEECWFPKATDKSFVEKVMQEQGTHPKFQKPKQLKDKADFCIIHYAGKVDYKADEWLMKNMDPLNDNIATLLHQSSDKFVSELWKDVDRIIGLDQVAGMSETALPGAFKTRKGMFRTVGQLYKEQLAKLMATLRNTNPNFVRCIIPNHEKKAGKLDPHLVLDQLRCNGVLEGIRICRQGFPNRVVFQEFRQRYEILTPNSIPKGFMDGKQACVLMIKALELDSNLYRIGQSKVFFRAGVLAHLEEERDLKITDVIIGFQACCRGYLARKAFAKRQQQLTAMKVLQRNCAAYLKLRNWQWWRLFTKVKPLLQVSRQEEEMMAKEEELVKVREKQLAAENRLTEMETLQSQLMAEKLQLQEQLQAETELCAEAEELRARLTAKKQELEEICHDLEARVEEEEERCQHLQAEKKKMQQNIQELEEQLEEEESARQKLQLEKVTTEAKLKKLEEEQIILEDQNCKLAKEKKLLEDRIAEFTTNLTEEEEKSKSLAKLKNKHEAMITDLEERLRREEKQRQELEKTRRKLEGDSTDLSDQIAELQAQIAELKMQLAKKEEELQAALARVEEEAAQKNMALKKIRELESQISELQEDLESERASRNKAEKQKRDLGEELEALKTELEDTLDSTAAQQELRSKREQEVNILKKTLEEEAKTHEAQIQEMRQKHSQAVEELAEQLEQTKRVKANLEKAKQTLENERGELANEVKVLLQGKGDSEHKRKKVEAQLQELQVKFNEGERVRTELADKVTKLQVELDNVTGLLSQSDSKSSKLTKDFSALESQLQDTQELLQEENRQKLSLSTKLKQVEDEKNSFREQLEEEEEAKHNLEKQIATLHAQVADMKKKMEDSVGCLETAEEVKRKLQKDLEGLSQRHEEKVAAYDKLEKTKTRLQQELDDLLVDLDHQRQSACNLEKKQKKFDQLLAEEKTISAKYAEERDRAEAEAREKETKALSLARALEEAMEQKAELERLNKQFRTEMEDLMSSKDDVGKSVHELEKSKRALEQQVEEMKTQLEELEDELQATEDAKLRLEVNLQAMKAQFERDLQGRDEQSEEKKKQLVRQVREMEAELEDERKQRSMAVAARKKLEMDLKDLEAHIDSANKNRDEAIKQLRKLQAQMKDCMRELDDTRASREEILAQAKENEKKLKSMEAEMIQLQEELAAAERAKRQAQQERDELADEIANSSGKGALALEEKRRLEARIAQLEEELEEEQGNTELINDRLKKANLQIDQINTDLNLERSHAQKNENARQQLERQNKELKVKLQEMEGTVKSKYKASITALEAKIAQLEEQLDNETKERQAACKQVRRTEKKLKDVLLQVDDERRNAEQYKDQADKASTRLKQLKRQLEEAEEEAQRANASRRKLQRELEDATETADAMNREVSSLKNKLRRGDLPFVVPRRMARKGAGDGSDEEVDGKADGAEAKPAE
UniProt O14786, sequence (O14786 whole entry): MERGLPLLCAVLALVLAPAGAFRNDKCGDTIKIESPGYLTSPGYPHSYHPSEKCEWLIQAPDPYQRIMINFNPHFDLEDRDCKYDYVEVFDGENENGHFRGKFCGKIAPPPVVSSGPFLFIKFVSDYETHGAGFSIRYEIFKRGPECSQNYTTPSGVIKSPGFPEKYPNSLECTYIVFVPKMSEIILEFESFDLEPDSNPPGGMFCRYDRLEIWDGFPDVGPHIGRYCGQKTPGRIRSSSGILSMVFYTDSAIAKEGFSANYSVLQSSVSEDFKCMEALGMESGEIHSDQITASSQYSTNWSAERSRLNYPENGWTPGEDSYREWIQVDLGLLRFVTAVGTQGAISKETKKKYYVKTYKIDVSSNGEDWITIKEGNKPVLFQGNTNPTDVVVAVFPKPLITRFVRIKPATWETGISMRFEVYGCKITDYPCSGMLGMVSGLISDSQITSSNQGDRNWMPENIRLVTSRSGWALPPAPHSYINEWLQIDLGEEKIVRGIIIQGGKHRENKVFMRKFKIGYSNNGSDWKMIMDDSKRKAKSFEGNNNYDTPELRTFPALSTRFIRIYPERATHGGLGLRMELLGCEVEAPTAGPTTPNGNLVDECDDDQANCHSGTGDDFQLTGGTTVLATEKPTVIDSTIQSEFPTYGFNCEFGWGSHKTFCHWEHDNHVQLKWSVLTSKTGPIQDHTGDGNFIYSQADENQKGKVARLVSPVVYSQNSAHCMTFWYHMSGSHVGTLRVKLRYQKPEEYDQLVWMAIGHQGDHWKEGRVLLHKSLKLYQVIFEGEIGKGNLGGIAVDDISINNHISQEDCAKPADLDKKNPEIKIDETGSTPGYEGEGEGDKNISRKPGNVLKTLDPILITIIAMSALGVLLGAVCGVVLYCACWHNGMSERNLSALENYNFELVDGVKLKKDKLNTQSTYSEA
UniProt Q99497, sequence (Q99497 whole entry): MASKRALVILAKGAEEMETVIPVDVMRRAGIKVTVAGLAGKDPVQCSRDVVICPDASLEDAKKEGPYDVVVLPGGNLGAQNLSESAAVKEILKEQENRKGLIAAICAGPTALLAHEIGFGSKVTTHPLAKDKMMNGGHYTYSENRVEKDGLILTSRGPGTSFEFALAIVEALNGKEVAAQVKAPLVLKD
UniProt Q99714, sequence (Q99714 whole entry): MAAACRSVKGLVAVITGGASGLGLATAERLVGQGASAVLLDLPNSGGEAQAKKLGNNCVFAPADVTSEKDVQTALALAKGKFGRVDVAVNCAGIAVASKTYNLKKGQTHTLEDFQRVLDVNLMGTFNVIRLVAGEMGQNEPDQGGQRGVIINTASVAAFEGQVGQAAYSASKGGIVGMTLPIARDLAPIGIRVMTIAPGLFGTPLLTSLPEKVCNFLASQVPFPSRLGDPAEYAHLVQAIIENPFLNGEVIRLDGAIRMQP
UniProt Q99623, sequence (Q99623 whole entry): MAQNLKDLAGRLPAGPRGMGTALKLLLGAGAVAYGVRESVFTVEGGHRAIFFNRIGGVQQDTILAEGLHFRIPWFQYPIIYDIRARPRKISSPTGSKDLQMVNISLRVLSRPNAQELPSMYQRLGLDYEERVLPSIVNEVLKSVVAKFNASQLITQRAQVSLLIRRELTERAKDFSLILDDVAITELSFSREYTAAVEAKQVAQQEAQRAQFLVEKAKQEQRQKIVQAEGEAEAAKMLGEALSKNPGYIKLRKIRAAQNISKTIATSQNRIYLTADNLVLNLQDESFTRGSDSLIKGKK
UniProt P49368, sequence (P49368 whole entry): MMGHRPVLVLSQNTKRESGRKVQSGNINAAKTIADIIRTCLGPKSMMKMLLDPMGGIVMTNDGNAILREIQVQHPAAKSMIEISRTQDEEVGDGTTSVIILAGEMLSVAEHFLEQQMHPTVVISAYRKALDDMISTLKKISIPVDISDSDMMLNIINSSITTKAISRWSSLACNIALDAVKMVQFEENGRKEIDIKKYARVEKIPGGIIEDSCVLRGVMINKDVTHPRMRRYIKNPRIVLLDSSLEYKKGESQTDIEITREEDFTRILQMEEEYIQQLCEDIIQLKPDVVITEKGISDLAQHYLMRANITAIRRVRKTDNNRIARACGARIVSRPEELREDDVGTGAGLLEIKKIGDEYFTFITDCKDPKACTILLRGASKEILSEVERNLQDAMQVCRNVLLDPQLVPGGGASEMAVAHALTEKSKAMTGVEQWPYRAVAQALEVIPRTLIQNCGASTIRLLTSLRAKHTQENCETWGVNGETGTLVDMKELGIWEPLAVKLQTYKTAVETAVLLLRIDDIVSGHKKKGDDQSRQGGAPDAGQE

Target	lysine labeling ratio R10:1
PARK7 (lysine site: K188) (UniProt Q99497)	1.98 (active)
TLN1 (lysine site: K1171) (UniProt Q9Y490)	1.76 (active)
UniProt P62701 (lysine site: K106)	2.28
FN1 (lysine site: K2354) (UniProt P02751)	6.78
CCT2 (lysine site: K135) (UniProt P78371)	2.8
L1CAM (lysine site: K230) (UniProt P32004)	5.86
EPHA2 (lysine site: K162) (UniProt P29317)	5.99
HSD17B10 (lysine site: K105) (UniProt Q99714)	2.63
HSP90B1 (lysine site: K633) (UniProt P14625)	3.03
RAB11B (lysine site: K179) (UniProt Q15907)	3.25
HMOX1 (lysine site: K243) (UniProt P09601)	1.07 (active)
MYH9 (lysine site: K1181) (UniProt P35579)	3.53
UniProt Q96JJ7 (lysine site: K164)	1.61 (active)
LAMC1 (lysine site: K1039) (UniProt P11047)	3.94
FRAS1 (lysine site: K1628) (UniProt Q86XX4)	3.34
UniProt Q99623 (lysine site: K200)	2.34
UniProt Q9UKX5 (lysine site: K223)	2.86
FAT4 (lysine site: K2512) (UniProt Q6V0I7)	2.31
FOLR1 (lysine site: K52) (UniProt P15328)	12.6
CCT3 (lysine site: K222) (UniProt P49368)	2.19

Target	lysine labeling ratio R10:1
UniProt P02533 (lysine site: K293)	2.74
EHD2 (lysine site: K32) (UniProt Q9NZN4)	2.92
PCBP2 (lysine site: K322) (UniProt Q15366)	4.37
LGALS3BP (lysine site: K427) (UniProt Q08380)	2.98
WDR1 (lysine site: K569) (UniProt O75083)	5.89
UniProt P41250 (lysine site: K646)	2.94
NRP1 (lysine site: K536) (UniProt O14786)	5.72
UniProt Q9NP84 (lysine site: K48)	4.2
P30462 (lysine site: K267) (UniProt P01889)	2.91
TGFBR3 (lysine site: K686) (UniProt Q03167)	1.81 (active)
EDIL3 (lysine site: K106) (UniProt O43854)	2.57
UniProt P05187 (lysine site: K84)	1.24 (active)
HSP90B1 (lysine site: K630) (UniProt P14625)	2.66
PRDX1 (lysine site: K197) (UniProt Q06830)	2.6
PDCD6IP (lysine site: K285) (UniProt Q8WUM4)	15.7
UniProt P62899 (lysine site: K70)	12.9
LAMA5 (lysine site: K2481) (UniProt O15230)	1.15 (active)
YWHAQ (lysine site: K85) (UniProt P27348)	4.79
FLNA (lysine site: K1491) (UniProt P21333)	2.1
PTPRM (lysine site: K231) (UniProt P28827)	1.53 (active)
